The campaign covered roughly 340,000 compounds. About 1,000 (0.29%) were called active. A selection follows. Results with a measured potency or affinity are listed apart. Unmarked numbers belong to inactive results. Cut-off read from the data, not from the text of the source: inconclusive = inhibition above about 27% without an active follow-up result; inactive = below that.
assay: H1N1 influenza NS1A inhibitors, functional cell based assay (AID 504329); conditions: percent inhibition, at 12.5 µM, stronger effect = higher value

Row | SMILES | inhibition
1 | CC(C)Cc1nnc(NC(=O)c2ccncc2)s1 | 7%
2 | C[C@H](CO)N1C[C@H](C)[C@@H](CN(C)S(=O)(=O)c2cccs2)Oc2ccc(NC(=O)Cc3ccccc3)cc2C1=O | -1.59%
3 | O=C(CN1C(=O)NC2(CCOc3ccccc32)C1=O)Nc1cccc(Cl)c1 (configuration not stated) | 3.28%
4 | CC(=O)CC(=O)Nc1ccn(-c2ccccc2)n1 | 10.6%
5 | O=C(CNC(=O)c1ccco1)NCC(=O)OCC(=O)c1ccc(Cl)c([N+](=O)[O-])c1 | 6.1%
6 | O=C1OC(c2ccc(F)cc2)=N/C1=C\C=C/c1ccccc1 | -22.8%
7 | CC(C)(C)NC(=S)NC(=O)C12CCC3CC(CC(C3)C1)C2 | 0.27%
8 | CCOc1ncccc1C(=O)Nc1ccccc1N1CCOCC1 | -4.05%
9 | CC(Oc1ccccc1)C(=O)Nc1nc(-c2ccccn2)cs1 (configuration not stated) | 16.9%
10 | Cc1ccc(C(=O)Nc2nc(-c3ccccn3)cs2)s1 | 18.4%
11 | Cc1csc(NC(=O)c2cccn2C)n1 | -0.43%
12 | Cc1cccc(C(=O)NC(C(=O)Nc2nc(-c3ccccn3)cs2)C(C)C)c1 (configuration not stated) | 15.6%
13 | COc1ccc(NC(=O)CSCc2cc(=O)n3nc(C4CC4)sc3n2)cc1 | 2.59%
14 | CCCCOc1c(Cl)cc(CNC(C)(C)CO)cc1OCC | -2.92%
15 | Cc1ccc(-c2nn(C)c(=O)c3ccccc23)cc1S(=O)(=O)NCCN1CCOCC1 | -10.6%
16 | O=C1C2CCCN2C(c2ccc(F)c(F)c2)N1c1cccc(Cl)c1 (configuration not stated) | -6.3%
17 | Cc1cc(OCc2cn3cccnc3n2)ccc1Cl | 6.77%
18 | CCOc1ccc2[nH]c(=O)c(CN(Cc3ccccc3OC)C(=O)c3ccccc3)cc2c1 | 21.1%
19 | CCOc1ccc(S(=O)(=O)N2CCC(C(=O)OCc3cccc(OC)c3OC)CC2)cc1 | -13.5%
20 | Cc1cccc(N=Nc2ccc(O)c3ncccc23)c1 | 0.95%
21 | COc1cccc(N=Nc2ccc(O)c3ncccc23)c1 | -0.21%

Row | SMILES | inhibition
22 | CCS(=O)(=O)c1ccc(OC)c(N=Nc2ccc(O)c3ncccc23)c1 | 9.35%
23 | COc1ccc(C)cc1N=Nc1ccc(O)c2ncccc12 | 6.77%
24 | Cc1ccc(C)c(N=Nc2ccc(O)c3ncccc23)c1 | 5.69%
25 | COc1ccc(N=Nc2ccc(O)c3ncccc23)cc1 | 2.93%
26 | O=C(NCc1ccco1)c1nn(-c2ccccc2)c(=O)c2ccccc12 | 0.06%
27 | O=C(COC(=O)CSc1ccc2ccccc2c1)NCc1ccc2c(c1)OCO2 | 2.14%
28 | CC(C)(C)CC(C)(C)NCC(O)COc1ccc2c(c1)CCC2 (configuration not stated) | 5.01%
29 | Cc1ccc(S(=O)(=O)NC2CCCCC2)c(C)c1NS(C)(=O)=O | 3.57%
30 | Cc1ccc(-c2nn(-c3ccccc3Cl)cc2C(=O)NCC2CCCO2)cc1 (configuration not stated) | -0.44%
31 | COCCN(CC(=O)Nc1cccc(C)c1C)C(=O)Cc1cccs1 | -7.25%
32 | Cc1cc(S(=O)(=O)N(Cc2ccccc2F)C2CC2)ccc1-n1cnnn1 | 6.46%
33 | O=C(Nc1ccccc1)OCN1C(=O)c2ccccc2C1=O | 2.63%
34 | CC(C)(C)C(=O)O/N=C1/C(=O)N(c2ccccc2)c2ccccc21 | -9.74%
35 | CCN(CC)c1ccc(/C=C(\C#N)C(N)=O)cc1 | 2.41%
36 | CCc1ccc(/C=C(/C#N)C(N)=S)cc1 | -1.52%
37 | CCN(CC)S(=O)(=O)c1ccc2oc(Nc3ccccc3)nc2c1 | 10.4%
38 | [O-]c1c[n+](-c2ccc(-[n+]3cc([O-])on3)cc2)no1 | 3.68%
39 | Cc1cccc2cccnc12 | -13.9%
40 | Cc1c(C)c2cccnc2c2ncccc12 | 3.77%
41 | Cc1ccnc2c1ccc1ccccc12 | -14.1%
42 | Cc1ccc2c(C)ccc(O)c2n1 | -11%

Row | SMILES | inhibition
43 | Cc1n[nH]c(=O)c2c(NC(=O)CSc3nc4ccccc4c(=O)n3-c3ccc(OC(F)F)cc3)oc(C)c12 | -4.1%
44 | CC(=O)N(C)C1=Nc2ccc(Cl)cc2C(c2ccccc2)=[N+]([O-])C1 | -5.29%
45 | CCN(Cc1ccccc1)C(=O)COC(=O)CNS(=O)(=O)c1ccc(C)cc1 | -5.52%
46 | CN(NC(=O)c1ccco1)c1nc2ccccc2nc1C(F)(F)F | -6.87%
47 | Cc1cc(-c2ccc(C)c(S(=O)(=O)Nc3cccc(CN4CCCC4)c3)c2)on1 | -3.07%
48 | COc1ccccc1NC(=O)Nc1ccccc1C(=O)NCCCN1CCOCC1 | -12.4%
49 | CCOc1ccc(N2CC(C(=O)N3CCCc4ccccc43)CC2=O)cc1 (configuration not stated) | 0.32%
50 | Cc1ccc(S(=O)(=O)N2CCOCC2)cc1NC(=O)C1=NN(c2ccccc2)C(=O)CC1 | -4.05%
51 | Oc1cccc(Nc2c3ccccc3nc3ccccc23)c1 | 8.39%
52 | CCN(CC)CCn1c2ccccc2c2nc3ccccc3nc21 | -13.6%
53 | Cc1ccccc1N1CCN(C2CCCN(C(=O)c3snnc3C)C2)CC1 (configuration not stated) | -10.7%
54 | O=CC1=C(N2CCOCC2)/C(=C\c2ccccc2)CC1 | -9.74%
55 | O=C1Nc2ccc(Br)cc2/C1=N\N=C\C1=C(N2CCOCC2)C(=C/c2ccccc2)/CC1 | 20.8%
56 | Cc1ccc(S(=O)(=O)CCC(=O)OCCOc2cccc(Br)c2)cc1 | -115%
57 | Cc1cccc(OCCOC(=O)c2c(-c3ccccc3)noc2C)c1 | -11.5%
58 | COc1ccc(S(=O)(=O)NCc2cccnc2)cc1NC(=O)c1ccccc1C | -8.44%
59 | CS(=O)(=O)N(CC(=O)Nc1ccccc1-c1ccccc1)c1ccc(F)cc1 | 1.39%
60 | O=C(Nc1cccc(Cl)c1)c1ccc(-n2cncn2)c([N+](=O)[O-])c1 | 2.4%
61 | CC(C(=O)OCC(=O)c1ccccc1)N1C(=O)c2ccccc2C1=O (configuration not stated) | -4.62%
62 | CC(=O)c1cc2c(cc1NC(=O)C1CCC1)OCO2 | 10.9%

From PubChem BioAssay AID504329 (Southern Research Specialized Biocontainment Screening …, 2011)
